Laboratory results as given in PubChem BioAssay.
For part of these data: Entries with a potency or affinity are not part of this list. The source made the active and inactive calls. Unless noted, no cut-off is given here; in the data, nearly all actives have IC50 up to about 0.91 µM.

target: Protein kinase 7 (PK7), Plasmodium falciparum 3D7 (PF3D7_0213400) (UniProt Q7YTF7); assay: inhibition of Plasmodium PK7 catalytic activity – biochemical, TCAMS antimalarial set, Kinase-Glo luminescence (AID 1159587; call rule not given here); settings: recombinant PfPK7, Kinase-Glo ATP depletion luminescence
Sequence (Q7YTF7 1-343): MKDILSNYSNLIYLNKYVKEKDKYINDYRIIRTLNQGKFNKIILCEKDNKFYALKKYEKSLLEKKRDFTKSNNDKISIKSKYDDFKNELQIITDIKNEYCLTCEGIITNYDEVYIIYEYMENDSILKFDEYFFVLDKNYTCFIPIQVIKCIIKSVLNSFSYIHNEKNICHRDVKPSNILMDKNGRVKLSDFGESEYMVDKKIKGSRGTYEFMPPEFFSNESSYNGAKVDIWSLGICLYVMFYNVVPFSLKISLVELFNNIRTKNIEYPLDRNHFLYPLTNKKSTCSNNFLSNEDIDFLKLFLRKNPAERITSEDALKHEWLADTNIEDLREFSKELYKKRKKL

outcome, inactive:
N#Cc1ccc2c(c1)CN(C1CCC(NC(=O)c3cc(-c4ccc(Cl)cc4)cs3)CC1)CCC2 (stereo not drawn), O=C(Nc1ccc(-c2nc3ccccc3[nH]2)cc1)C1CCN(Cc2ccc(F)cc2)CC1, OC(CNCCCCCCNCC(O)c1ccc(Cl)c(Cl)c1)c1ccc(Cl)c(Cl)c1 (stereo not drawn), S=C(NCCc1ccccc1)Nc1ccc2ncsc2c1, COc1ccc2ncc(C#N)c(CCN3CCC(NCc4ccc5c(c4)OCCO5)CC3)c2c1, CN(C)c1nc2cc(-n3cnc4cc(-c5ccc(Cl)cc5)sc4c3=O)ccc2n1CCCN1CCCC1, CCOc1ccc(-c2nonc2NC(=O)c2ccccc2F)cc1OCC, Nc1cccc(CNCc2cccc(-c3cccc(-c4nc5ccc(C(F)(F)F)cc5[nH]4)c3)c2)c1, CN(C)CCOc1ccc(/C(=C(/CCCn2ccnc2)c2ccccc2)c2ccc(O)cc2)cc1, N#Cc1ccc(NC(=NC2CCCc3ccccc32)Nc2ccc(-c3ccccc3)cc2)c(O)c1 (stereo not drawn), Cc1ccc(NC(=O)Nc2ccc(Cl)c(C(F)(F)F)c2)cc1-c1ccc(C(=O)Nc2ccncc2)cc1, COc1cc2nc(Nc3ccc(N4CCOCC4)cc3)nc(N)c2cc1OC, COc1ccc(CNC2CCN(C)CC2)cc1-c1ccc(S(=O)(=O)NCC2CCCO2)s1 (stereo not drawn), COc1ccc2nccc([C@@H](O)CN3CCC(NC(=O)C(=Cc4ccc(C#N)cc4)c4ccc(-c5ccccc5)cc4)CC3)c2c1, Cc1ccc(C(=O)Nc2cccc(CN3CCCN(Cc4ccc(O)cc4)CC3)c2)s1, FC(F)(F)c1ccc2nc(-c3ccc(-c4ccc(CNCCN5CCNCC5)cc4)s3)[nH]c2c1, O=C(NCCN1CCOCC1)c1ccc(O)c(-c2cccc(C(F)(F)F)c2)c1, CCc1nonc1NC(=O)c1oc2c(C)c(C)ccc2c1C, CCc1cn2c3c(cc(C(=O)N[C@@H](Cc4ccccc4)[C@H](O)CNCc4ccc(C)cc4)cc13)N(C)S(=O)(=O)CC2, CCc1cccc2c(C#N)cn(CC(=O)NCCc3ccccc3)c12, CN(C)c1ccc(CN2CCC(NC(=O)c3ccc(-c4cccc(C(F)(F)F)c4)s3)CC2)cc1, CN(C)CCOc1cc(NC(=O)Nc2ccc(-c3ccncc3)c(Cl)c2)ccc1I, FC(F)(F)c1cccc(CNCC2CCN(Cc3ccc4c(c3)OCO4)CC2)c1, CN1c2ccccc2Sc2cc(CNCCSCCNCc3ccc4c(c3)Sc3ccccc3N4C)ccc21, CCc1c(C)nc(-n2nc(C)cc2NC(=O)CCc2ccccc2)[nH]c1=O, CCc1ccc(-c2cnc(N)c3cc(-c4ccnc(N)n4)ccc23)cc1, COc1cc(SC)c(Br)cc1-c1nc2ccncc2[nH]1, COc1cccc(C2(c3cccc(OC)c3)N=C(N)N(CCCc3ccccc3)C2=O)c1, COc1cccc(CNc2ncc(-c3ccsc3)c(-c3nccs3)n2)c1, COc1cc(C(=O)Nc2cccc(-c3cn4cccc(C)c4n3)c2)cc(OC)c1OC, Cc1cccc2[nH]c(-c3ccc(-c4cccc(CNCCN5CCNCC5)c4)cc3)nc12, Cc1c(NCCCNCc2cc(Cl)cc(Cl)c2Cl)[nH]c2ccccc2c1=O, CC1CCC2(CC1)N=C(N)N=C(N)N2OCc1ccc(Br)c2ccccc12 (stereo not drawn), Cc1cc(NC(=O)Nc2ccc(Cl)cc2F)c2ccccc2n1, COc1ccc(NCc2cccc(-c3cccc(CNCCc4ccccc4)c3)c2)cc1, CCC(=O)N(c1ccccc1)C1CCN(CCCC(NC(=O)c2cc(C(F)(F)F)cc(C(F)(F)F)c2)c2ccc(Cl)c(Cl)c2)CC1 (stereo not drawn), N#Cc1ccc(NC(=O)c2ccc(C(=O)NCCCCN3CCC(c4ccc5c(c4OCCOC4CCCCO4)CCCC5)CC3)cc2)cc1 (stereo not drawn), O=c1cc(NCCCNCc2ccc(C(F)(F)F)c(F)c2)[nH]c2ccccc12, CN1CCN(CCCN(Cc2ccc(-c3ccc(CNCc4ccc5c(c4)OCO5)cc3)cc2)C(=O)Nc2ccccc2)CC1

target: Calcium-dependent protein kinase 4 (Plasmodium falciparum (isolate 3D7)) (UniProt Q8IBS5); assay: PfCDPK4 kinase inhibitors, biochemical, TCAMS library (AID 1159588); settings: recombinant PfCDPK4, Kinase-Glo ATP depletion luminescence
Sequence (Q8IBS5 whole entry, looked up): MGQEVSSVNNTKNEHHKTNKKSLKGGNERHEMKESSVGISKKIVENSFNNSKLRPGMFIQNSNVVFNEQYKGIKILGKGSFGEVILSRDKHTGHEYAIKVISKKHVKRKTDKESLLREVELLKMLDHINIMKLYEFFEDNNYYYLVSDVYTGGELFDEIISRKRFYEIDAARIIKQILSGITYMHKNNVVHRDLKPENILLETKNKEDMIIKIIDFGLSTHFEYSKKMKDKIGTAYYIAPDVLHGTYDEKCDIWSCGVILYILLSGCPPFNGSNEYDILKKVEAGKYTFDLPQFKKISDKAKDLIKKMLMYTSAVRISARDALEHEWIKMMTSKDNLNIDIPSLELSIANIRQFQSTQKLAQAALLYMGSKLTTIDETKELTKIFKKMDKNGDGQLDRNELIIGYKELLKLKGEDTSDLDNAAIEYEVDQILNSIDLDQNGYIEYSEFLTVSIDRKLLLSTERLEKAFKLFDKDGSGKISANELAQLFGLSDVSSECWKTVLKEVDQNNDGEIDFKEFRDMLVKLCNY

outcome, inactive:
N#Cc1ccc2c(c1)CN(C1CCC(NC(=O)c3cc(-c4ccc(Cl)cc4)cs3)CC1)CCC2 (stereo not drawn), O=C(Nc1ccc(-c2nc3ccccc3[nH]2)cc1)C1CCN(Cc2ccc(F)cc2)CC1, OC(CNCCCCCCNCC(O)c1ccc(Cl)c(Cl)c1)c1ccc(Cl)c(Cl)c1 (stereo not drawn), S=C(NCCc1ccccc1)Nc1ccc2ncsc2c1, COc1ccc2ncc(C#N)c(CCN3CCC(NCc4ccc5c(c4)OCCO5)CC3)c2c1, CN(C)c1nc2cc(-n3cnc4cc(-c5ccc(Cl)cc5)sc4c3=O)ccc2n1CCCN1CCCC1, CCOc1ccc(-c2nonc2NC(=O)c2ccccc2F)cc1OCC, Nc1cccc(CNCc2cccc(-c3cccc(-c4nc5ccc(C(F)(F)F)cc5[nH]4)c3)c2)c1, CN(C)CCOc1ccc(/C(=C(/CCCn2ccnc2)c2ccccc2)c2ccc(O)cc2)cc1, N#Cc1ccc(NC(=NC2CCCc3ccccc32)Nc2ccc(-c3ccccc3)cc2)c(O)c1 (stereo not drawn), Cc1ccc(NC(=O)Nc2ccc(Cl)c(C(F)(F)F)c2)cc1-c1ccc(C(=O)Nc2ccncc2)cc1, COc1cc2nc(Nc3ccc(N4CCOCC4)cc3)nc(N)c2cc1OC, COc1ccc(CNC2CCN(C)CC2)cc1-c1ccc(S(=O)(=O)NCC2CCCO2)s1 (stereo not drawn), COc1ccc2nccc([C@@H](O)CN3CCC(NC(=O)C(=Cc4ccc(C#N)cc4)c4ccc(-c5ccccc5)cc4)CC3)c2c1, Cc1ccc(C(=O)Nc2cccc(CN3CCCN(Cc4ccc(O)cc4)CC3)c2)s1, FC(F)(F)c1ccc2nc(-c3ccc(-c4ccc(CNCCN5CCNCC5)cc4)s3)[nH]c2c1, O=C(NCCN1CCOCC1)c1ccc(O)c(-c2cccc(C(F)(F)F)c2)c1, CCc1nonc1NC(=O)c1oc2c(C)c(C)ccc2c1C, CCc1cn2c3c(cc(C(=O)N[C@@H](Cc4ccccc4)[C@H](O)CNCc4ccc(C)cc4)cc13)N(C)S(=O)(=O)CC2, CCc1cccc2c(C#N)cn(CC(=O)NCCc3ccccc3)c12, CN(C)c1ccc(CN2CCC(NC(=O)c3ccc(-c4cccc(C(F)(F)F)c4)s3)CC2)cc1, CN(C)CCOc1cc(NC(=O)Nc2ccc(-c3ccncc3)c(Cl)c2)ccc1I, FC(F)(F)c1cccc(CNCC2CCN(Cc3ccc4c(c3)OCO4)CC2)c1, CN1c2ccccc2Sc2cc(CNCCSCCNCc3ccc4c(c3)Sc3ccccc3N4C)ccc21, CCc1c(C)nc(-n2nc(C)cc2NC(=O)CCc2ccccc2)[nH]c1=O, CCc1ccc(-c2cnc(N)c3cc(-c4ccnc(N)n4)ccc23)cc1, COc1cc(SC)c(Br)cc1-c1nc2ccncc2[nH]1, COc1cccc(C2(c3cccc(OC)c3)N=C(N)N(CCCc3ccccc3)C2=O)c1, COc1cccc(CNc2ncc(-c3ccsc3)c(-c3nccs3)n2)c1, COc1cc(C(=O)Nc2cccc(-c3cn4cccc(C)c4n3)c2)cc(OC)c1OC, Cc1cccc2[nH]c(-c3ccc(-c4cccc(CNCCN5CCNCC5)c4)cc3)nc12, Cc1c(NCCCNCc2cc(Cl)cc(Cl)c2Cl)[nH]c2ccccc2c1=O, CC1CCC2(CC1)N=C(N)N=C(N)N2OCc1ccc(Br)c2ccccc12 (stereo not drawn), Cc1cc(NC(=O)Nc2ccc(Cl)cc2F)c2ccccc2n1, COc1ccc(NCc2cccc(-c3cccc(CNCCc4ccccc4)c3)c2)cc1, CCC(=O)N(c1ccccc1)C1CCN(CCCC(NC(=O)c2cc(C(F)(F)F)cc(C(F)(F)F)c2)c2ccc(Cl)c(Cl)c2)CC1 (stereo not drawn), N#Cc1ccc(NC(=O)c2ccc(C(=O)NCCCCN3CCC(c4ccc5c(c4OCCOC4CCCCO4)CCCC5)CC3)cc2)cc1 (stereo not drawn), O=c1cc(NCCCNCc2ccc(C(F)(F)F)c(F)c2)[nH]c2ccccc12, CN1CCN(CCCN(Cc2ccc(-c3ccc(CNCc4ccc5c(c4)OCO5)cc3)cc2)C(=O)Nc2ccccc2)CC1
